Compound activity: PubChem, National Center for Advancing Translational Sciences (NCATS)
The sample as a whole holds a higher share of hits than the screen did.
Pf Dd2 inh: qHTS Primary assay for Inhibitors of Plasmodium falciparum Dd2 growth in vitro; P. falciparum Dd2 growth, SYBR Green, 72 h; Potency, µM (top dose mostly 28.9 µM), inactives show top-dose activity, negative = inhibition, usual class: inhibitors; hit rate 4.3% among 120,000; AID 1347417, 2020; active = well fitted inhibition curve with a large enough effect;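 note: plate controls were DMSO vehicle for no effect and reference drug for full effect; nearly all actives have a fitted effect of over 65% in size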
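Infected erythrocytes (Dd2, 0.3% parasitemia, 2.5% hematocrit final) are added to compound in RPMI-1640/Albumax II medium, grown 72 h at 37C in low oxygen, then lysed with saponin/Triton-X containing SYBR Green and read by fluorescence.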
* = called active by the depositor; i = inactive; [ ] = another dose, or the depositor's remark. Potency is the fitted concentration of half-maximal effect.

SMILES	Pf Dd2 inh
CC(C)CCN1CC[C@@H]2OCC(=O)N(Cc3c[nH]c4ccccc34)[C@H]2CC1	i
Cc1ccccc1Nc1c(-c2ccc(Br)cc2O)nc2sccn12	2.5µM*
CC(C)C[C@@H]1N[C@H](C(=O)N2CCOCC2)Cc2cn(Cc3nccn3C)c3cccc1c23	11µM*
COc1ccc(C(=O)Nc2ccc([C@@H](O)[C@H]3COCC(=O)N3Cc3ccccc3F)cc2)cc1	i
CCNC(=O)N[C@H]1CO[C@H]2[C@@H]1OC[C@@H]2Nc1nccc(-c2ccc(OC)cc2)n1	i
COc1ccc(OC)c(CN2CCC3(CC2)OCCN(Cc2ccccc2)C3=O)c1	-19%[44.1 µM]
CCC(CC)CN1CC2(CCN(C(=O)c3cnc(NC)nc3)CC2)OC1=O	9%
CCCC1(CO)CCCN(CCc2cnn(C)c2)C1 (stereo not given)	-13%
CCc1cnc(C)nc1N1CCN(Cc2ccccc2F)C(CCO)C1 (stereo not given)	-27%
O=C([C@H]1C[C@H](Oc2cccnc2)CN1C(=O)CCc1c[nH]c2ccccc12)N1CCOCC1	i
COCC(=O)N[C@@H]1CN(Cc2ccccc2C)C[C@H]1CO	-17%
O=C(c1cccnc1)N1CCC2(COc3ncccc3[S+](=O)([O-])N2)C1 (stereo not given)	9%
COc1ccc2c(c1)CCc1sc(NC(=O)c3ccc(Br)cc3)nc1-2	-2%
COCCN1CCC(N2CCN(C(=O)C3CCOCC3)CC2)C1=O (stereo not given)	-14%
CCc1nc2c(c(-c3ccc(OC)cc3)n1)CCN(C(=O)c1ccc3c(c1)OCO3)CC2	-15%
O=C(O)CCCNc1cc(N2CCN(C3CCCCC3)CC2)c2noc3c2c1C(=O)c1ccccc1-3	11µM*
CC(C)N1C[C@H](O)C[C@H]1c1nnc2n1CCN(C(=O)c1ccc3ncccc3c1)CC2	12%
Cc1ccc(C2=CC(c3ccc(Cl)cc3)n3nc(-c4ccc(C)cc4)nc3N2)cc1 (stereo not given)	1.3µM*
COC(=O)N1CCC2(C1)C(=NC1CCCC1)NC(=O)N2c1cccnc1 (stereo not given)	-8%
Cc1nnc([C@H]2CCN(Cc3ccccc3)C2)o1	i
Cc1cnc(C2CCN(C(=O)Nc3ccccc3F)C2)n1C(C)C (stereo not given)	-21%
O=C(NC1CCc2n[nH]c(=O)n2CC1)c1n[nH]c2ccccc12 (stereo not given)	10%
COc1cccc(C(=O)N2C(C(=O)NC(C)C)COC23CCN(C(=O)c2ccc(F)cc2)CC3)c1 (stereo not given)	-9%
Cc1cc2cc(-c3c(C)noc3C)nc(Nc3ccccc3)c2o1	-28%[44.1 µM]
CCCCNC(=O)Cn1nc2n(c1=O)CCN(Cc1cccc(Cl)c1)C2=O	-21%
SMILES	Pf Dd2 inh
COc1nc2c(cc1CNC(=O)Cn1ccc(C)n1)C(=O)N(C1CCCC1)C2	-6%
O=C(NCc1cccc(F)c1)c1cc2c(s1)CCN(C(=O)c1ccccc1)C2	-20%
Cc1ccc(-c2noc(C(C)Oc3ccccc3)n2)nn1 (stereo not given)	-13%
O=C(O)C1(CC2CC2)CCCN(Cc2ncccn2)C1 (stereo not given)	-3%
COc1ccc([C@H]2C[C@@H](O)[C@@H](O)[C@@H]2NCc2cnn(C)c2)cc1	i
COc1ccccc1C(=O)Nc1ccnn1C1CCN(c2cnccn2)CC1	-14%
CCS(=O)(=O)N(C1CC1)C1CCOC2(CCN(C(=O)Cc3ccccc3)CC2)C1 (stereo not given)	29%
CN1C(=O)CCC2(CNC(=O)c3cccn3C)CCC=C12 (stereo not given)	i
O=C1NCc2ccccc2CC12CCCN(Cc1ccncc1)C2 (stereo not given)	-21%
O=C(N[C@H]1C[C@H]2C(=O)Nc3ccccc3C(=O)N2C1)c1ccccc1	30%[44.1 µM]
Cc1c(CN2CCC(c3nnc(CN(C)C)n3C)CC2)cc(C#N)n1C	-6%
C[C@@H](NC(=O)c1cccs1)c1c(-c2ccc(F)cc2)noc1C(=O)O	-11%[44.1 µM]
Cc1ccc(NC(=O)N2CCC(c3cc(-c4cccc(C)c4)n[nH]3)CC2)cc1	-35%
COc1ccc(C(=O)N2CCC(N3CC4CC(C3)[C@H]3CCCC(=O)N3C4)CC2)c(OC)n1 (stereo not given in full)	-10%
CNC(=O)N1CCC(C2CCN(C(=O)C3CCNCC3)C2)CC1 (stereo not given)	16%
CC(C)C(=O)N1CC(Oc2ccccc2-c2nc(C3CC3)no2)C1	7%
COCc1ccc2c(c1)c(OC(C)(C)C(=O)NCCN1CCOCC1)nn2Cc1ccccc1	i
CC(C)CCN1CCCC2(C1)C(=NC1CCCC1)NC(=O)N2c1cc(F)cc(F)c1 (stereo not given)	10µM*
C[C@]1(CO)[C@H]2Cc3sc(NC(=O)c4cccs4)nc3[C@@H](CC(=O)NCc3cccnc3)[C@]2(C)CC[C@H]1O	i
CCc1nc2c(c(-c3ccc(Cl)cc3)n1)CN(Cc1cccc3ccccc13)CC2	-1%
O=C1NCCCCCCN(C(=O)COc2ccc(F)cc2)[C@H]2CCCC[C@@H]12	-18%
COc1ccc(C2Cn3cnc(C(=O)N4CCC(C(=O)Nc5ccc(C)cc5)CC4)c3CO2)cc1 (stereo not given)	-20%
CCc1ccc(N2CC(c3noc(-c4cccc(OC)c4OC)n3)CC2=O)cc1 (stereo not given)	-4%
OC(COc1ccccc1-c1ccncc1)CN1CCOCC1 (stereo not given)	-12%
CCOc1cc(=O)n2c(c1C(=O)NCc1ccc(F)cc1F)CCCC2	8%
SMILES	Pf Dd2 inh
O=C(NCCn1cccc1-c1nc(-c2ccc3c(c2)OCO3)no1)c1ccc2c(c1)OCO2	13µM*
O=C(c1cnccn1)N1CCC2(CC1)NC(=O)N(Cc1ccc(F)cc1)C2=O	-15%
Cc1cn2nc(C(=O)Nc3ccc(N(C)C)cc3)cc2c(N2CCCC2)n1	0.63µM*
O=C1NC2(CCCN(Cc3cccnc3)C2)Oc2ccccc21 (stereo not given)	-15%[44.1 µM]
NCc1cccc(-c2ccc(F)cc2F)c1	13µM*
CCCOc1ccc(CNC(=O)C(C)C2CCOCC2)cc1 (stereo not given)	13%
O=C(C1CCCC1)N1CCc2onc(-c3ccc(C(F)(F)F)cc3)c2C1	-8%
O=C(NCc1cccs1)c1cc(-c2cccc(C(F)(F)F)c2)c2nncn2n1	2µM*
Oc1ccccc1-c1cnc2n[nH]c(-c3ccc4c(c3)OCO4)c2n1	11µM*
CC(C)c1nc2c(c(-c3ccc(Cl)cc3)n1)CCN(C(=O)c1ccc(C(F)(F)F)cc1)CC2	10µM*
Cc1cccc(Cn2c(SCc3ccc(C(=O)NC4CCCCC4)cc3)nc3ccncc32)c1	-16%
Cc1cc(C)cc(NC(=O)CSc2nc(-c3cccc(Cl)c3)nc3c2Cc2c(CO)cnc(C)c2O3)c1	-26%
Cc1nccn1CC(=O)N1CCC2(CC1)CNC(C(=O)O)C2 (stereo not given)	-16%
Cn1cccc1CN1CCC(N2CC(OCC3CC3)C23CCCCC3)CC1 (stereo not given)	0.63µM*
CC1CCCN(CCCNC(=O)c2ccc3c(c2)N(Cc2ccc(Cl)cc2)C(=O)c2ccccc2S3(=O)=O)C1 (stereo not given)	i
O=C(NC1CCN(c2cc(-c3ccccc3)[nH]n2)CC1)c1ccsc1	i
O=C1CN(Cc2ccc(-c3cccs3)cc2)CCN1c1ccc(Cl)nn1	-19%
NCCC(=O)N1CCC(n2nccc2NC(=O)c2cccc(F)c2)CC1	-9%
Cc1cc(C(=O)NCC2Cn3cccc3C(=O)N2C)n(C)n1 (stereo not given)	1%
Cc1ccc(CN2CCC3(Cc4ccccc4NC3=O)C2)cc1 (stereo not given)	8.9µM*
CN(C)C[C@@H]1CN(c2ncccn2)C[C@H]1NC(=O)c1c(F)cccc1F	0%
O=C(NCc1ccccn1)c1nc(-c2cccnc2)c2ccccn12	-14%[44.1 µM]
